# Records with an inconclusive call do not appear. A call without a number means that no potency is given here. A number with no mark means an inactive call. The source made the active and inactive calls. Calls come from the whole dose curve; as a rule, active = well fitted curve in the direction sought with a large enough effect; inconclusive = small, poorly fitted or top-dose-only effect, or another doubt; inactive = no such curve, though single readings can be large; an effect the other way counts as inactive or inconclusive.
# Assays:
# [1] = qHTS for Inhibitors of the Aldehyde Dehydrogenase Family (ALDH1A2, ALDH1A3, ALDH2, ALDH3A1) (AID 2061307); note: nearly all actives have a fitted effect of over 50% in size; for potency: test system not described further here; potency is the fitted concentration of half-maximal effect
# [2] = target: Aldehyde dehydrogenase, mitochondrial (Homo sapiens) (UniProt P05091); assay: qHTS for Inhibitors of the Aldehyde Dehydrogenase Family (ALDH2) Primary screen (AID 2061308); note: nearly all actives have a fitted effect of over 55% in size
# [3] = target: Retinaldehyde dehydrogenase 3 (Homo sapiens) (UniProt P47895); assay: qHTS for Inhibitors of the Aldehyde Dehydrogenase Family (ALDH1A3) Confirmatory screens (AID 2061311); note: nearly all actives have a fitted effect of over 60% in size; note: potency is the fitted concentration of half-maximal effect
# [4] = target: Retinal dehydrogenase 2 (Homo sapiens) (UniProt O94788); assay: qHTS for Inhibitors of the Aldehyde Dehydrogenase Family (ALDH1A2) Confirmation screens (AID 2061314); note: nearly all actives have a fitted effect of over 65% in size; note: potency is the fitted concentration of half-maximal effect
# [5] = target: Retinaldehyde dehydrogenase 3 (Homo sapiens) (UniProt P47895); assay: qHTS for Inhibitors of the Aldehyde Dehydrogenase Family (ALDH1A3) Primary screen (AID 2061315)
# [6] = target: Aldehyde dehydrogenase 1A1 (Homo sapiens) (UniProt P00352); assay: qHTS for Inhibitors of the Aldehyde Dehydrogenase Family (ALDH1A1) Confirmatory screens (AID 2061316); note: nearly all actives have a fitted effect of over 65% in size; note: potency is the fitted concentration of half-maximal effect
# [7] = BET inhibitor-based combinations targeting novel dependencies in MECOM-rearranged (r) AML: SET-2 cell line (AID 2202231); details: SET-2 AML cells viability, CellTiter-Glo luminescence, 48 h; viability: hits give low values, concentration not given here; note: nearly all actives have a fitted effect of over 35% in size; note: potency is the fitted concentration of half-maximal effect
# Procedure, shortened: (§1)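 Luminescent ATP readout (CellTiter-Glo) after 48 hr drug exposure gives viability. Curves span 11 concentrations and are normalized to DMSO and empty wells. Activity is reported as area under the curve and its Z-transform within each cell line.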
# [8] = BET inhibitor-based combinations targeting novel dependencies in MECOM-rearranged (r) AML: MV-4-11 cell line (AID 2202233); note: nearly all actives have a fitted effect of over 45% in size; note: potency is the fitted concentration of half-maximal effect
# Procedure, shortened: (§2)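 Luminescent ATP readout (CellTiter-Glo, 15 min at room temperature) after 48 hr drug exposure gave viability. Dose-response curves, normalized to DMSO and empty-well controls, were summarized as area under the curve and its mean-centred Z-score.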
# [9] = BET inhibitor-based combinations targeting novel dependencies in MECOM-rearranged (r) AML: HNT-34 cell line (AID 2202234); note: nearly all actives have a fitted effect of over 35% in size; note: potency is the fitted concentration of half-maximal effect
# Procedure, shortened: as §2
# [10] = BET inhibitor-based combinations targeting novel dependencies in MECOM-rearranged (r) AML: OCI-AML3 cell line (AID 2202232); details: Potency: OCI-AML3 viability; note: nearly all actives have a fitted effect of over 35% in size; note: potency is the fitted concentration of half-maximal effect
# Procedure, shortened: as §1
# [11] = BET inhibitor-based combinations targeting novel dependencies in MECOM-rearranged (r) AML: UCSD-AML1 cell line (AID 2202235); note: nearly all actives have a fitted effect of over 40% in size; note: potency is the fitted concentration of half-maximal effect
# Procedure, shortened: as §2
# [12] = BET inhibitor-based combinations targeting novel dependencies in MECOM-rearranged (r) AML: AML-191 cell line (AID 2202236; note: nearly all actives have a fitted effect of over 35% in size; note: potency is the fitted concentration of half-maximal effect)
# Procedure, shortened: as §1
# [13] = BET inhibitor-based combinations targeting novel dependencies in MECOM-rearranged (r) AML: AML-194 cell line (AID 2202237; note: nearly all actives have a fitted effect of over 40% in size; note: potency is the fitted concentration of half-maximal effect)
# Procedure, shortened: as §1
smiles,measurement,setting,value
COc1ccc(-n2c(C)c(C(C)=O)c3ccccc32)cc1,Potency,[1],0.4 µM (active)
same,Potency,[2],inactive
same,Potency,[3],15.8 µM (active)
same,Potency,[4],inactive
same,Potency,[5],inactive
Cc1c(C(=O)OCC2CCCCO2)[nH]c2c1C(=O)CC(c1ccco1)C2 (centres undefined),Potency,[1],inactive
same,Potency,[2],inactive
same,Potency,[3],14.1 µM (active)
same,Potency,[4],7.12 µM (active)
same,Potency,[5],inactive
same,Potency,[6],1.42 µM (active)
COc1ccc(C2Nc3ccccc3C(=O)N2Cc2ccccc2C)cc1COc1ccc(NC(C)=O)cc1 (centres undefined),Potency,[1],1.79 µM (active)
same,Potency,[2],inactive
same,Potency,[3],17.9 µM (active)
same,Potency,[4],17.9 µM (active)
same,Potency,[5],inactive
same,Potency,[6],25.2 µM (active)
COc1ccc(-n2c(C)c(C(C)=O)c3cc(O)ccc32)cc1,Potency,[1],inactive
same,Potency,[2],inactive
same,Potency,[3],inactive
same,Potency,[4],inactive
same,Potency,[5],inactive
same,Potency,[6],inactive
Cc1occc1-c1ccc2ncnc(NCCc3cnc[nH]3)c2c1,Potency,[1],inactive
same,Potency,[2],inactive
same,Potency,[3],3.57 µM (active)
same,Potency,[4],28.3 µM (active)
same,Potency,[5],inactive
Cc1[nH]cnc1C[C@H]1CCc2c(C)c3ccccc3n2C1=O,Potency,[1],8.96 µM (active)
same,Potency,[2],inactive
same,Potency,[3],3.18 µM (active)
same,Potency,[4],11.3 µM (active)
same,Potency,[5],inactive
COc1ccc(-c2c(NC(C)=O)sc3c2CCNC3)cc1,Potency,[1],inactive
same,Potency,[2],inactive
same,Potency,[3],inactive
same,Potency,[4],20.1 µM (active)
same,Potency,[5],inactive
same,Potency,[6],11.3 µM (active)
Cc1ccc(OCCn2c(CCNC(=O)c3cccc(C(F)(F)F)c3)nc3ccccc32)cc1,Potency,[1],inactive
same,Potency,[2],inactive
same,Potency,[3],inactive
same,Potency,[4],inactive
same,Potency,[5],inactive
same,Potency,[6],inactive
CC(=O)Nc1ccc(-c2c(NC(C)=O)sc3c2CCNC3)cn1,Potency,[1],inactive
same,Potency,[2],inactive
same,Potency,[3],inactive
same,Potency,[4],11.3 µM (active)
same,Potency,[5],inactive
same,Potency,[6],17.9 µM (active)
Nc1nccc(-c2c(-c3ccc(F)cc3)ncn2C2CCCCC2)n1,Potency,[7],20.9 µM (active)
same,Potency,[8],16.6 µM (active)
same,Potency,[9],20.9 µM (active)
Cc1ccc(S(=O)(=O)Nc2cc(C(F)(F)F)ccc2C(=O)Nc2nc(-c3ccccc3)cs2)cc1,Potency,[7],14.8 µM (active)
same,Potency,[10],7.42 µM (active)
same,Potency,[8],8.33 µM (active)
same,Potency,[9],7.42 µM (active)
same,Potency,[11],8.33 µM (active)
same,Potency,[12],5.9 µM (active)
same,Potency,[13],9.34 µM (active)
CC(=O)C1CCN(c2ncc(-c3cccc(N(C)C)c3)s2)CC1,Potency,[1],5.65 µM (active)
same,Potency,[2],inactive
same,Potency,[5],inactive
same,Potency,[6],10.1 µM (active)
Fc1cnc(-c2ccccc2C(F)F)nc1NCC1CCN(c2cnccn2)CC1,Potency,[1],inactive
same,Potency,[2],inactive
same,Potency,[5],inactive
CC(=O)N1CCc2cc(-c3nc(NC(=O)Cc4ccc5c(c4)OCO5)sc3C)ccc21,Potency,[1],2.01 µM (active)
same,Potency,[2],inactive
same,Potency,[5],inactive
same,Potency,[6],10.1 µM (active)
O=C(O)c1ccc(S(=O)(=O)N[C@H](Cc2ccc(O)cc2)C(=O)O)cc1,Potency,[1],inactive
same,Potency,[2],inactive
same,Potency,[5],inactive
same,Potency,[6],10.1 µM (active)
COc1ccc(C2Nc3ccccc3C(=O)N2C2CCCC2)cc1COc1ccc(NC(C)=O)cc1 (centres undefined),Potency,[1],1.59 µM (active)
same,Potency,[2],inactive
same,Potency,[5],inactive
same,Potency,[6],20.1 µM (active)
N#Cc1nc(Nc2ccc(F)cc2)nc(NC2CCCC2)n1,Potency,[1],3.16 µM (active)
same,Potency,[2],inactive
same,Potency,[5],inactive
O=S(=O)(c1ccc2c(c1)OCO2)N1CCN(S(=O)(=O)c2c(F)cccc2F)CC1,Potency,[1],inactive
same,Potency,[2],inactive
same,Potency,[5],inactive
NCC(=O)Nc1cncc(-c2nn3c(=O)cc(N4CCNCC4)nc3s2)c1,Potency,[1],inactive
same,Potency,[2],inactive
same,Potency,[5],inactive
same,viability,[7],111%
same,Potency,[10],inactive
same,Potency,[8],inactive
same,Potency,[9],inactive
same,Potency,[11],inactive
same,Potency,[12],inactive
same,Potency,[13],inactive
NC(=O)C1CCN(c2nc(-c3ccccc3[N+](=O)[O-])cs2)CC1,Potency,[1],12.7 µM (active)
same,Potency,[2],inactive
same,Potency,[5],inactive
same,Potency,[6],5.04 µM (active)
COc1ccc(C2Nc3ccccc3C(=O)N2Cc2ccccn2)cc1COc1ccc(NC(C)=O)cc1 (centres undefined),Potency,[1],6.31 µM (active)
same,Potency,[2],inactive
same,Potency,[5],inactive
O=C(OCC#CCSc1nnc(-c2cccc3ccccc23)o1)c1ccc(Br)cc1,Potency,[1],inactive
same,Potency,[2],inactive
same,Potency,[5],inactive
same,Potency,[6],inactive
O=C(O)c1ccc(-n2cccc2/C=C2\SC(=O)N(Cc3ccc(Br)cc3)C2=O)cc1,Potency,[1],5.04 µM (active)
same,Potency,[2],inactive
same,Potency,[5],inactive
same,Potency,[6],inactive
C/C=C/C=C/C(O)=C1/C(=O)[C@]2(C)C3/C(=C(O)/C=C/C=C/C)C(=O)C4(C)C1[C@]1(C)O[C@@]4(O)[C@@]3(C)O[C@@]12O,Potency,[1],inactive
same,Potency,[2],inactive
same,Potency,[5],inactive
same,Potency,[6],12.3 µM (active)
CN(Cc1ccco1)c1ncnc2ccc(-c3ccoc3)cc12,Potency,[1],inactive
same,Potency,[2],inactive
same,Potency,[5],inactive
same,Potency,[6],12.7 µM (active)
CC(=O)c1cccc(-c2csc(N3CCC(C(N)=O)CC3)n2)c1,Potency,[1],11.3 µM (active)
same,Potency,[2],inactive
same,Potency,[6],5.65 µM (active)
COc1ccc(C2Nc3ccccc3C(=O)N2CCCN(C)C)cc1COc1ccc(NC(C)=O)cc1 (centres undefined),Potency,[1],7.12 µM (active)
same,Potency,[2],inactive
same,Potency,[5],inactive
Cc1cc(NC(=O)c2ccc(NC(=O)Cc3ccc(Cl)c(Cl)c3)cc2)no1,Potency,[1],inactive
same,Potency,[2],inactive
same,Potency,[5],inactive
O=C(O)c1ccc(-n2cccc2/C=C2\SC(=O)N(Cc3ccc(F)cc3)C2=O)cc1,Potency,[1],7.98 µM (active)
same,Potency,[2],inactive
same,Potency,[5],inactive
CC(C)Oc1cccc(-c2cnc(N3CCC(C(N)=O)CC3)s2)c1,Potency,[1],inactive
same,Potency,[2],inactive
same,Potency,[5],inactive

# From PubChem BioAssay (NCATS)
